Screen size: about 360,000 compounds; about 11,000 (3.1%) were called active. Not shown: some 4% with an inconclusive outcome. Calls come from the whole dose curve; as a rule, active = well fitted inhibition curve with a large enough effect; inconclusive = small, poorly fitted or top-dose-only effect; inactive = no such curve, though single readings can be large or run the other way. The sample as a whole holds a higher share of actives than the screen did.
The compounds below were run against Schistosoma mansoni thioredoxin glutathione reductase (TGR) (UniProt Q962Y6) (assay: qHTS Assay for the Inhibitors of Schistosoma Mansoni Peroxiredoxins). Details: purified TGR, DTNB reduction, TNB absorbance 405 nm; series mostly up to 114 µM; activity change, negative = inhibition: at the top concentration.
Summary of the method: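 First, TGR (20 nM dispensed) and NADPH were mixed with compound. Second, a 15 min room-temperature incubation followed. Third, further NADPH and then DTNB were added to start the reaction. Finally, TNB absorbance was monitored kinetically.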
% is set by controls: 0 for no effect and ±100 for the full control effect; potency is the fitted concentration of half-maximal effect.
Note: nearly all actives have a fitted effect of over 60% in size.

Question: How did the “activity change, negative = inhibition” value turn out when CC1CCCN(Cc2nc3c(c(=O)n(C)c(=O)n3C)n2CC(=O)c2ccccc2)C1 (stereo unspecified) was run?
Answer: The value was -0.23% (inactive).

Question: With COC(=O)C1=C(C)N(C(C)c2ccccc2)C(=O)/C1=C\c1ccco1 (stereo unspecified) as the compound, how does the Potency read?
Answer: Its Potency is 31.6 µM (active).

Question: CCc1ccccc1NC(=O)c1ccc(F)c(S(=O)(=O)NC2CCCCCC2)c1 was tested. Which “activity change, negative = inhibition” value did it give?
Answer: Its value is 46.2% (inactive).

Question: Which Potency does the source give for O=C(/C=C\NCC(=O)c1ccccc1)c1ccccc1 here?
Answer: The Potency was 28.2 µM (active).

Question: How did the “activity change, negative = inhibition” value turn out when CC(=O)N(CN1C(=O)C2CC=CCC2C1=O)c1cccc(Cl)c1 (stereo unspecified) was run?
Answer: The value was -19.7% (inactive).

Question: Which Potency does the source give for Cc1cccc(-n2ncc(Cl)c(Cl)c2=O)c1 here?
Answer: Its Potency is 28.2 µM (active).

Question: Cc1ccc(-c2nn3c(=O)cc(CN4CCN(C(=O)Nc5cccc(C(F)(F)F)c5)CC4)nc3s2)cc1 was tested. Which “activity change, negative = inhibition” value did it give?
Answer: Its value is 8.52% (inactive).

Question: How did the “activity change, negative = inhibition” value turn out when Cc1cc(C)cc(NS(=O)(=O)c2ccc(-c3cc(C)no3)s2)c1 was run?
Answer: The value was -1.74% (inactive).

Question: How did the “activity change, negative = inhibition” value turn out when Cc1ccccc1NC(=O)Cn1c(=O)n(CCCCC(=O)NCc2ccccc2Cl)c(=O)c2ccccc21 was run?
Answer: The value was 14.5% (inactive).

Question: Cc1cccn2c(=O)c(C(=O)NC(C)c3ccccc3)cnc12 (stereo unspecified) was tested. Which “activity change, negative = inhibition” value did it give?
Answer: Its value is -2.19% (inactive).

Question: COc1cc(Cl)ccc1Nc1ncc(C(=O)N2CCN(c3ccccc3OC)CC2)c2ccccc12 was tested. Which “activity change, negative = inhibition” value did it give?
Answer: The value was 8.24% (inactive).

Question: How did the Potency turn out when O=C(Nc1ccccc1)c1nnsc1S(=O)(=O)c1ccc(Cl)cc1 was run?
Answer: Its Potency is 0.316 µM (active).

Question: Which “activity change, negative = inhibition” value does the source give for COc1ccc(N2CCN(C3CC(=O)N(c4ccc5c(c4)OCCO5)C3=O)CC2)cc1 (stereo unspecified) here?
Answer: Its value is 15.7% (inactive).

Question: CN(Cc1ccccc1)c1ncnc2onc(-c3ccc(F)cc3)c12 was tested. Which “activity change, negative = inhibition” value did it give?
Answer: Its value is 1.52% (inactive).

Question: For Cc1nc2c(-c3ccc(F)cc3)c(C)nn2c(C)c1CCC(=O)NCc1ccco1, which “activity change, negative = inhibition” value is on record?
Answer: The value was -2.64% (inactive).

Question: With COc1ccc(NC(=O)C2CCCN(S(=O)(=O)c3cccc4nonc34)C2)cc1Cl (stereo unspecified) as the compound, how does the “activity change, negative = inhibition” value read?
Answer: Its value is -0.832% (inactive).

Question: For O=C(CCl)Nc1ccc(Sc2ccc(NC(=O)CCl)cc2)cc1, which Potency is on record?
Answer: The Potency was 2.82 µM (active).

Question: For Cn1nnnc1SCCCNCc1cccc(OCc2ccc(Cl)cc2)c1, which “activity change, negative = inhibition” value is on record?
Answer: The value was -0.443% (inactive).

Question: CCOc1ccccc1NC(=O)CCc1nnc2ccc(NCc3ccco3)nn12 was tested. Which “activity change, negative = inhibition” value did it give?
Answer: Its value is -19.5% (inactive).

Question: Cc1oc2ncnc(N3CCCCC3)c2c1C(=O)N1CCN(c2cccc(Cl)c2)CC1 was tested. Which “activity change, negative = inhibition” value did it give?
Answer: Its value is 14.5% (inactive).

Question: How did the “activity change, negative = inhibition” value turn out when COc1ccccc1CNC(=O)c1ccc(-n2c(C)cc3c2CCCC3)cc1 was run?
Answer: The value was -25.8% (inactive).

Question: How did the “activity change, negative = inhibition” value turn out when COc1ccccc1C(=O)Nn1cnnc1 was run?
Answer: The value was -0.277% (inactive).

Question: With Cc1c(Cl)cccc1NC(=O)CCS(=O)(=O)c1ccc2c(c1)oc(=O)n2C as the compound, how does the “activity change, negative = inhibition” value read?
Answer: The value was -35.2% (inactive).

Question: With CCc1nc2c(cnn2-c2ccc(C)cc2)c(=O)n1-c1ccc(C)cc1 as the compound, how does the “activity change, negative = inhibition” value read?
Answer: Its value is 9.53% (inactive).

Question: With Cc1ccccc1NC(=O)CN1C(=O)C(C)(C)c2ccccc21 as the compound, how does the “activity change, negative = inhibition” value read?
Answer: Its value is 5.62% (inactive).

Question: COc1ccc(/C=C(\C#N)C(=O)OCC(=O)N(C)C2CCS(=O)(=O)C2)cc1 (stereo unspecified) was tested. Which “activity change, negative = inhibition” value did it give?
Answer: The value was -0.0993% (inactive).

Question: For C=CCN(N=Nc1cccc([N+](=O)[O-])c1)c1cccc([N+](=O)[O-])c1, which Potency is on record?
Answer: The Potency was 20 µM (active).

Question: Cc1cc(-c2ccc(/C=N/n3cnnc3)o2)c([N+](=O)[O-])cc1C was tested. Which Potency did it give?
Answer: The Potency was 35.5 µM (active).

Question: With Cc1cc([N+](=O)[O-])ccc1NCc1cccc([N+](=O)[O-])c1 as the compound, how does the “activity change, negative = inhibition” value read?
Answer: The value was -14% (inactive).

Question: O=C(CC1C(=O)NCCN1CC(c1ccccc1)c1ccccc1)NCC1CCOCC1 (stereo unspecified) was tested. Which “activity change, negative = inhibition” value did it give?
Answer: Its value is -0.261% (inactive).

Question: With NC(=O)c1c(NC(=O)CSc2nnc(-c3ccco3)n2N)sc2c1CCCC2 as the compound, how does the Potency read?
Answer: Its Potency is 11.2 µM (active).

Question: COc1ccccc1C(=O)NCCC(=O)NN1C(=O)NC2(CCCCC2)C1=O was tested. Which “activity change, negative = inhibition” value did it give?
Answer: The value was 4.64% (inactive).

Question: CCOC(=O)CSc1ccccn1 was tested. Which “activity change, negative = inhibition” value did it give?
Answer: Its value is 2.94% (inactive).

Question: How did the “activity change, negative = inhibition” value turn out when O=C(NNC1CC(=O)N(c2cccc(Cl)c2)C1=O)c1cccnc1 (stereo unspecified) was run?
Answer: Its value is -28% (inactive).

Question: Which “activity change, negative = inhibition” value does the source give for COc1cccc(NC(=O)Nc2ccc3c(c2)N(C)C(=O)c2ccccc2S3)c1 here?
Answer: Its value is 5.44% (inactive).

Question: How did the “activity change, negative = inhibition” value turn out when C[C@@H]1NC(=O)c2cc([N+](=O)[O-])cc(F)c2NCCC[C@@H](C(N)=O)NC(=O)[C@H](CC(N)=O)NC1=O was run?
Answer: Its value is -21.9% (inactive).

Question: For Cc1ccc(C)c(NC(=O)CSC2=Nc3ccccc3N=C(c3ccc(F)cc3)C2)c1, which “activity change, negative = inhibition” value is on record?
Answer: Its value is -2.76% (inactive).

Question: How did the “activity change, negative = inhibition” value turn out when CC(C)(C)OC(=O)N1CCC(c2c(C(=O)N3CCN(c4cccc(Cl)c4)CC3)cnn2-c2cccc(Cl)c2)CC1 was run?
Answer: Its value is 14.1% (inactive).

Question: Which “activity change, negative = inhibition” value does the source give for Cc1nc2ccccc2c(=O)n1-c1ccc(Cl)cc1Cl here?
Answer: The value was -34.9% (inactive).

Question: For C=CCn1c(SCC(=O)NCc2ccccc2)nnc1-c1cc(Br)ccc1O, which “activity change, negative = inhibition” value is on record?
Answer: The value was -22.8% (inactive).

Question: How did the “activity change, negative = inhibition” value turn out when COc1ccc(CCNC(=O)CCCn2c(=O)c3ccccc3n(Cc3ccc(F)cc3Cl)c2=O)cc1OC was run?
Answer: The value was 1.2% (inactive).

Question: How did the Potency turn out when Cc1ccc(-c2c3c(=O)n(C)c(=O)n(C)c3cn2-n2cnnc2)cc1 was run?
Answer: Its Potency is 39.8 µM (active).

Question: For O=C(NNS(=O)(=O)Cc1ccccc1)c1ccc([N+](=O)[O-])cc1, which “activity change, negative = inhibition” value is on record?
Answer: The value was 1.83% (inactive).

Question: Cc1cc(C)cc(NC(=S)NCCCN2CCOCC2)c1 was tested. Which “activity change, negative = inhibition” value did it give?
Answer: Its value is -16.2% (inactive).

Question: O=C(CCc1cn(Cc2ccc(F)cc2)c2ccccc12)NC1CCCCC1 was tested. Which “activity change, negative = inhibition” value did it give?
Answer: The value was 2.87% (inactive).

Question: How did the “activity change, negative = inhibition” value turn out when CCc1nn(CC(=O)N2CCN(c3cccc(C(F)(F)F)c3)CC2)c(=O)c2cc3occc3n12 was run?
Answer: The value was -5.04% (inactive).

Reference: PubChem BioAssay AID485364 (National Center for Advancing Translational Sciences (NCATS), 2010)
